For orientation: AC50 means the concentration giving half of the maximal activity seen.

Records with an inconclusive call do not appear. Activity calls are given as the source filed them. Unless noted, no cut-off is given here; in the data, nearly all actives have AC50 up to about 26 µM.

17 molecules from PubChem BioAssay can be followed below.

The nature of assay [1]: viability loss in pontine glioma line – cell-based, SU-DIPG-XVII, MIPE5.0, CellTiter-Glo, qHTS, dose response (AID 1347060).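 For AC50: cells exposed to compound for 48 hours before viability readout.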 Conditions: CellTiter-Glo ATP luminescence. For orientation: Cellular ATP, detected with luciferase, serves as a proxy for viable cell number.
Assay [2] in a line: viability loss in pontine glioma line – cell-based, SU-DIPG-XIII, MIPE5.0, CellTiter-Glo, qHTS, dose response (AID 1347064; cut-off not given, nearly all actives have AC50 up to about 23 µM;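 for AC50: cells exposed to compound for 48 hours before the viability read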). Conditions: CellTiter-Glo ATP luminescence.
Assay [3] can be described thus: JHH-DIPG-1 glioma cell viability, MIPE5.0 library, CellTiter-Glo luminescence, qHTS (AID 1347067).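 Note: cells exposed to compound for 48 hours before readout.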 Conditions: JHH-DIPG-1 glioma viability, CellTiter-Glo ATP luminescence.
Assay [4] in a line: growth inhibition of DIPG cells – cell-based, MIPE5.0 library, qHTS (AID 1347068; cut-off not given, nearly all actives have IC50 up to about 30 µM). Conditions: SU-DIPG-XXV viability. In general terms: qHTS replaces the single test concentration by a dilution series.
The nature of assay [5]: viability loss in pontine glioma line – cell-based, SU-DIPG-XXV, MIPE5.0, CellTiter-Glo, qHTS, dose response (AID 1347065).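 Note: cells exposed to compound for 48 hours before ATP readout.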 Particulars: CellTiter-Glo ATP luminescence.
A short description of assay [6]: viability loss with induced miR-34 in A549 – imaging, A549 dox-inducible miR-34, nuclei and caspase counts, primary screen (AID 1347080;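 active = compounds whose cell count with miR-34 switched on is under 0.7 times the count with it off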). Conditions: A549 miR-34 inducible, Hoechst nuclei count, 48 h.
A short description of assay [7]: MELAS cybrid and Rieske KO viability enhancers – cell-based, MELAS cybrids, Rieske KO mouse fibroblasts, CellTiter-Glo, primary screen (AID 1508586;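 active = mean z-score across replicates of 1.96 or higher in either the MELAS or the Rieske mutant cell line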;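 note: z relative to plate mean and SD of compound and empty wells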). Particulars: low glucose.
Assay [8] in a line: growth inhibition of DIPG cells – cell-based, MIPE4.0 library, CellTiter-Glo luminescence, qHTS (AID 1347066; cut-off not given, nearly all actives have AC50 up to about 30 µM;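 note: cells exposed to compound for 48 hours before readout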). Particulars: SU-DIPG-VI viability, CellTiter-Glo ATP luminescence.
Assay [9] is described as follows: blockers of cellular phospholipid synthesis – cell-based, LOPAC library, screen 4, primary screen (AID 1347384; call rule not given here). Particulars: animal cells, phospholipid biosynthesis inhibition screen; at 10 µM.

As for `CS(=O)(=O)Nc1cc2occ(NC=O)c(=O)c2cc1Oc1ccccc1`, the call in assay [1], in [2], in assay [3] and in assay [4] was inactive.
Turning to `Fc1ccc(-c2nc(-c3ccccc3F)[nH]c2-c2ccncc2)cc1`, the call in assay [1], in assay [2], in [3] and in assay [4] was inactive.
With `CC(C)[C@H]1C(=O)N[C@@H](CCCN=C(N)N)C(=O)NCC(=O)N[C@@H](CC(=O)O)C(=O)N[C@H](Cc2ccccc2)C(=O)N1C`, the result in assay [1], in assay [2], in [3] and in assay [4] was inactive.
Regarding `O=C(Nc1ccc(-c2ccnc(Nc3ccc(N4CCOCC4)cc3)n2)cc1)C1CCCN1` (centres undefined), the AC50 in assay [1] is 18.6 µM (active); in assay [2], 18.6 µM (active); in assay [5] it was 16.6 µM (active). Also, in assay [4], the call was inactive. The fold change in assay [6] (stronger effect = lower value, cell number ratio, induced over uninduced) was 0.711 (inactive); in [6] (measured here: relative caspase fold change +Dox/-Dox), 0.977. For the same molecule, the cell count in assay [6] (measured here: total cells with miR-34 induction, stronger effect = lower value) stood at 5090; in [6] (measured here: total cells without miR-34 induction) it was 7160. Also, the z-score in assay [7] (MELAS cybrid survival, CellTiter-Glo 48 h, stronger effect = higher value) is -0.234 (inactive); in [7] (Rieske KO mouse fibroblast survival, CellTiter-Glo 72 h), -0.152.
For the molecule `NC1CCCN(c2c(/C=C3\SC(=O)NC3=O)cccc2-c2ccccc2)C1` (centres undefined), the outcome in [1], in assay [2], in assay [3] and in assay [4] was inactive.
`NS(=O)(=O)OC[C@@H]1C[C@@H](n2ccc3c(N[C@H]4CCc5ccccc54)ncnc32)C[C@@H]1O`: the AC50 in [1] is 1.48 µM (active). Also, the result in assay [2], in assay [8], in [3] and in assay [4] was inactive.
Turning to `CC(C)NC(=O)N1CC[C@H](N=C2Nc3cc(F)ccc3N(CC(F)F)c3ccc(Cl)cc32)C1`, the molecule was called inactive in assay [1], in [2], in assay [3] and in assay [4].
Take `N[C@@H]1CN(c2c(F)cc3c(=O)c(C(=O)O)cn([C@@H]4C[C@@H]4F)c3c2Cl)CC12CC2`: the result in [1], in assay [2], in [3] and in assay [4] was inactive.
Consider `NCC1CCN(c2nccc(-c3ccc4ccccc4c3)n2)CC1`, for which the AC50 in [1] was 11.8 µM (active); in [2] it was 16.6 µM (active); in [3], 10.5 µM (active).
`CN(C)c1cccc(-c2c3c(=O)n(-c4ccccc4Cl)[nH]c3cc(=O)n2C)c1`: the call in [1], in assay [2], in assay [3] and in [4] was inactive.
Turning to `C[N+](C)(C)CC(=O)O`, the molecule was classed as inactive in [1], in [2], in assay [5], in [4] and in assay [9].
`[2H]C([2H])([2H])C(O)([C@@H](C)/C=C/[C@@H](C)[C@H]1CC[C@H]2/C(=C/C=C3C[C@@H](O)C[C@H](O)C3)CCC[C@]12C)C([2H])([2H])[2H]`: the molecule was called inactive in [1], in assay [2] and in assay [3].
As to `CN1C(N)=N[C@](C)(c2cc(NC(=O)c3ccc(F)cn3)ccc2F)CS1(=O)=O`, the call in assay [1], in assay [2], in assay [3] and in [4] was inactive.
`CC(C)N(C[C@H]1O[C@@H](n2cnc3c(N)ncnc32)[C@H](O)[C@@H]1O)C1CC(CCc2nc3ccc(C(C)(C)C)cc3[nH]2)C1` (some centres undefined): the call in assay [1], in [2], in [3] and in [4] was inactive.
Take `Fc1ccc(-c2csc3ncnc(NCc4ccc5c(c4)OCO5)c23)cc1`: the half-maximal activity concentration (AC50) in assay [1] was 20.9 µM (active); in assay [2], 16.6 µM (active); in assay [3] it was 18.6 µM (active). Also, in [4], the outcome was inactive.
Take `Cc1c(F)ccc(C(=O)Nc2cc([N+](=O)[O-])ccc2N2CCN(C)CC2)c1Cl`: the AC50 in assay [1] is 26.3 µM (active). Moreover, the call in assay [2], in [5] and in assay [4] was inactive.
As for `C[C@H](NC(=O)C(=O)Nc1ccccc1C(C)(C)C)C(=O)N[C@@H](CC(=O)O)C(=O)COc1c(F)c(F)cc(F)c1F`, the molecule was called inactive in assay [1] and in assay [4]. Also, the AC50 in assay [2] was 16.6 µM (active); in assay [3] it was 2.95 µM (active).
